This experiment is described as follows: PubChem AID 623923. The settings on record: Ricerca radioligand binding panel, % inhibition, at 10 µM, stronger effect = higher value.

Active and inactive are the calls of the source. How the calls were made is not given here.

The inhibition is the relative decrease from the control value, in per cent. For `COc1ccc(C)c2sc(NC(=O)c3ccncc3)nc12`, the inhibition of radioligand binding, adenosine A1 was 91% (active). In addition, the inhibition (5-HT2B binding) worked out at 70%. Moreover, the inhibition (DAT transporter binding) turned out to be 13%. The inhibition (GABA-A muscimol site binding) worked out at 47%. In addition, the inhibition (NET transporter binding) was 18%. Besides, the inhibition (PAF receptor binding) was 34%. Besides, the inhibition (adenosine A2A binding) is 100%. Moreover, the inhibition (adenosine A3 binding) came out at 99%. Also, the inhibition (hERG binding) came to 13%. The inhibition (muscarinic M1 binding) was -3%. In addition, for the setting “muscarinic M2 binding”, the inhibition was -2%. Under “muscarinic M3 binding”, the inhibition turned out to be 3%. Moreover, where the note is “sigma 1 binding”, the inhibition came out at 39%.
